From PubChem
A selection: hits, their analogues and other compounds. The true share with any hit is near 4.1%.
Shn3 3UTR inh: reduction of Shn3 3'UTR firefly luciferase signal, primary screen, Schnurri-3 inhibitor project, cell-based, Clone20 osteoblasts, set 2; Clone20 osteoblast Shn3 3'UTR firefly luciferase, 24 h; inhibition, % at 12.5 µM; actives 0.52% (n = 360,000); AID 588674, 2011;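 active means mean inhibition of at least 75% with every replicate also reaching 75%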
EBV LMP1 NFkB: EBV LMP1-driven NF-kappaB luciferase reporter inhibitors, primary screen, cell-based, luminescence, single point; LMP1-induced NF-kappaB luciferase reporter cells; inhibition, % at 12.5 µM; actives 0.69% (n = 350,000); AID 504558, 2011; in the data active means inhibition above about 41%
TROY signal inh: inhibitors of TROY-driven NF-kB signaling, primary screen, Q293 LMP1-TROYcd cells, NF-kB luciferase, uHTS. actives 0.98% (n = 360,000). AID 1347056, 2019. Q293 LMP1-TROYcd NF-kB luciferase reporter, 4 h. inhibition, % at 10 µM;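 active means compounds whose plate-normalised and pattern-corrected inhibition of the luciferase reporter signal at the single screening dose is 50% or more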
TWEAK Fn14 block: inhibitors of TWEAK-Fn14 signaling, primary screen, luciferase reporter cells, uHTS; inhibition, % at 10 µM; TWEAK-stimulated Fn14 reporter cells, luciferase luminescence, 8 h; actives 2% (n = 360,000); in the data active means inhibition above about 50%
MITF TRPM1 inh: inhibitors of MITF-dependent TRPM1 promoter reporter, primary screen, cell-based, SK-MEL-5, single point, luciferase; SK-MEL-5 TRPM1 promoter luciferase, 24 h; inhibition, % at 12.5 µM; actives 0.83% (n = 330,000);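 active means mean inhibition across replicates of 60% or more, whatever share of single replicates reaches that level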
Peg3 prom inh: Peg3 promoter-driven luciferase inhibitors, primary screen, cell-based, HeLa, luciferase luminescence. actives 1.7% (n = 360,000). AID 588405, 2011. inhibition, % at 20 µM. HeLa PEG-Prom luciferase reporter, overnight;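 active means inhibition of at least 50% at 20 µM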
Large screens that a line does not name were inactive.

Cc1noc(C)c1NC(=O)N(C)C[C@@H]1OCc2cn(nn2)CCCC(=O)N([C@H](C)CO)C[C@H]1C	none (no result: MITF TRPM1 inh)
Cc1cc(C(=O)CSc2nncs2)c(C)n1Cc1ccco1	none
O=C(/C=C/c1ccc(N2CCCCC2)c([N+](=O)[O-])c1)c1ccc(S(=O)(=O)N2CCCC2)cc1	Peg3 prom inh 55
O=S1(=O)CC=C(CSC(=S)NC2CCS(=O)(=O)C2)C1 (centres undefined)	Peg3 prom inh 57
CC(C)(C=O)C1=CC(=O)c2ccccc2C1=O	TROY signal inh 70, TWEAK Fn14 block 63, Peg3 prom inh 108
Cc1ccc(-n2c(C)cc(C(=O)COC(=O)c3ccc[nH]c3=O)c2C)cc1C	none
Cc1cc(C(=O)Nc2ccccc2C)n(-c2ccccc2)n1	none (no result: MITF TRPM1 inh)
Oc1ccc(Nc2nc3ccccc3nc2Nc2ccc(O)cc2)cc1	TWEAK Fn14 block 76, MITF TRPM1 inh 66, Peg3 prom inh 96
CN(C)c1ccc(Sc2ccc3nc(N)nc(N)c3c2)cc1	Peg3 prom inh 105 (no result: MITF TRPM1 inh)
O=C(Nc1ccn(Cc2ccc(Cl)cc2)n1)c1ccccc1	none
O=C1C(Oc2ccccc2)C(c2cccs2)N1Cc1ccc2c(c1)OCO2 (centres undefined)	none
O=C1CN(S(=O)(=O)c2cccc(Cl)c2Cl)c2ccccc2N1	none
NC(CCc1ccccc1)c1csc(Nc2ccc(C(=O)c3ccccc3)cc2)n1 (centres undefined)	Peg3 prom inh 88 (no result: EBV LMP1 NFkB, MITF TRPM1 inh)
CC(C)(C)c1ccc(NC(=O)CN2C(=O)NC(C)(C3CC3)C2=O)cc1 (centres undefined)	none
c1ccc(-c2ccc3c(c2)NCCN3)cc1	none
CCOC(=O)c1c[nH]c(=O)c(Br)c1O	EBV LMP1 NFkB 60.7
Cc1cc(C(=O)COC(=O)C2=NNC(=O)CC2)c(C)n1-c1ccccc1	TROY signal inh 57
Cc1nc(Nc2nc3c(c(=O)[nH]2)CCC3)nc2ccccc12	TWEAK Fn14 block 69, Peg3 prom inh 86
O=C(Cn1cnc2c(nnn2-c2ccccc2)c1=O)NCc1ccco1	EBV LMP1 NFkB 87
Cc1ccccc1Nc1cc2ccccc2c(=O)[nH]1	MITF TRPM1 inh 69
CCOC(=O)c1c(CSc2ccccc2)n(C)c2cc(Br)c(OC)c(O)c12	none
O=C(CN1C(=O)NC2(CCCCCC2)C1=O)N1CCCCC1	none
Cc1cccc(NC(=O)c2cnc3ccccn3c2=O)c1	EBV LMP1 NFkB 51, TWEAK Fn14 block 80
CN1C(=O)C(=O)N(CC(=O)Nc2ccccc2OC(F)F)C1=O	none
COc1ccc(NC(=O)CN2C(=O)CSC(C)C2=O)cc1 (centres undefined)	Peg3 prom inh 54.8
COc1ccccc1CNc1nc(NCc2ccccc2F)c2sccc2n1	TROY signal inh 58, TWEAK Fn14 block 90 (no result: EBV LMP1 NFkB, MITF TRPM1 inh)
Cc1ccc(-c2cc(C(=O)Nc3cc(C(=O)O)ccc3C)c3ccccc3n2)cc1	none
Cc1cc(C)nc(NC(N)=NCCc2ccccc2)n1	MITF TRPM1 inh 65
NC(=O)C1CCN(C2=C(NS(=O)(=O)c3ccc(Br)cc3)C(=O)c3ccccc3C2=O)CC1	MITF TRPM1 inh 67.6
CCN(C(=O)COC(=O)CNS(=O)(=O)c1ccccc1)c1ccccc1	none
COc1ccc(/C=N/NC(=O)c2cc(C)n(-c3ccccc3)c2C)cc1OC	TROY signal inh 61.6
CCNC(=O)CC1C(=O)N(CC)C(=S)N1NC(=O)c1ccc(Cl)cc1 (centres undefined)	none
CCOC(=O)c1c(SCCN2CCCC2)n(-c2ccccc2)c(=S)n(-c2ccccc2)c1=O	Shn3 3UTR inh inconclusive, MITF TRPM1 inh 95.7, Peg3 prom inh 100.0
CCOC(=O)C1=CCN(S(=O)(=O)c2ccccc2Cl)C1c1ccccc1 (centres undefined)	none (no result: EBV LMP1 NFkB, MITF TRPM1 inh)
NC(N)=N/N=C/c1ccc(Cl)c(Cl)c1	Peg3 prom inh 99 (no result: EBV LMP1 NFkB, MITF TRPM1 inh)
